# PubChem BioAssay AID1159580 (chemical genetic matrix, 2015)
# Among all 5,500 compounds or so, about 2,000 (36%) were called active. Another 18% or so got no clear call; they are omitted. This is one part of the list. Values without a mark were called inactive. No stated cut-off is given here; in the data, active means normalized growth mostly below about 0.91 (no sharp cut-off); inconclusive means no clear call, values can overlap the other calls; inactive means mostly above about 0.92.
# Test: chemical genetic growth profiling, strain panel (AID 1159580);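 further: tested at 20 µM; growth read once vehicle control cultures reached saturation at 30 °C; 1 = growth at the plate median or of vehicle wells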
# Settings: growth OD
compound,measurement,setting,value
O=C(O[C@@H]1Cc2c(O)cc(O)cc2O[C@@H]1c1cc(O)c(=O)c2c(O)c(O)cc([C@H]3Oc4cc(O)cc(O)c4C[C@H]3OC(=O)c3cc(O)c(O)c(O)c3)c2c1)c1cc(O)c(O)c(O)c1,normalized growth,"S. cerevisiae deletion strains, locus YJR075W, strain HOC1, stronger effect = lower value",0.753 (active)
same,normalized growth,"S. cerevisiae deletion strains, locus YKL009W, strain mrt4, stronger effect = lower value",1.06
same,normalized growth,"S. cerevisiae deletion strains, locus YKL068W, stronger effect = lower value",1.04
same,normalized growth,"S. cerevisiae deletion strains, locus YKL085W, strain MDH1 (second series), stronger effect = lower value",1.05
same,normalized growth,"S. cerevisiae deletion strains, locus YKL085W, strain MDH1, stronger effect = lower value",1.05
same,normalized growth,"S. cerevisiae deletion strains, locus YKL160W, strain elf1, stronger effect = lower value",0.71 (active)
same,normalized growth,"S. cerevisiae deletion strains, locus YKL190W, strain CNB1, stronger effect = lower value",0.637 (active)
same,normalized growth,"S. cerevisiae deletion strains, locus YKR001C, strain vps1, stronger effect = lower value",0.979
same,normalized growth,"S. cerevisiae deletion strains, locus YKR026C, strain gcn3, stronger effect = lower value",0.971
same,normalized growth,"S. cerevisiae deletion strains, locus YKR091W, strain srl3, stronger effect = lower value",0.927 (active)
same,normalized growth,"S. cerevisiae deletion strains, locus YLL001W, strain dnm1, stronger effect = lower value",0.614 (active)
same,normalized growth,"S. cerevisiae deletion strains, locus YLL026W, stronger effect = lower value",0.553 (active)
same,normalized growth,"S. cerevisiae deletion strains, locus YLL041C, strain sdh2, stronger effect = lower value",0.661 (active)
same,normalized growth,"S. cerevisiae deletion strains, locus YLR027C, strain aat2, stronger effect = lower value",0.407 (active)
same,normalized growth,"S. cerevisiae deletion strains, locus YLR039C, strain RIC1, stronger effect = lower value",0.598 (active)
same,normalized growth,"S. cerevisiae deletion strains, locus YLR058C, strain SHM2, stronger effect = lower value",0.525 (active)
same,normalized growth,"S. cerevisiae deletion strains, locus YLR102C, strain apc9, stronger effect = lower value",1.04
same,normalized growth,"S. cerevisiae deletion strains, locus YLR113W, strain HOG1, stronger effect = lower value",1.12
same,normalized growth,"S. cerevisiae deletion strains, locus YLR221C, strain rsa3, stronger effect = lower value",0.573 (active)
same,normalized growth,"S. cerevisiae deletion strains, locus YLR258W, strain gsy2, stronger effect = lower value",0.523 (active)
same,normalized growth,"S. cerevisiae deletion strains, locus YLR262C, strain YPT6 (second series), stronger effect = lower value",0.539 (active)
same,normalized growth,"S. cerevisiae deletion strains, locus YLR262C, strain YPT6, stronger effect = lower value",0.69
same,normalized growth,"S. cerevisiae deletion strains, locus YLR268W, strain sec22, stronger effect = lower value",0.81 (active)
same,normalized growth,"S. cerevisiae deletion strains, locus YLR320W, strain mms22, stronger effect = lower value",0.619 (active)
same,normalized growth,"S. cerevisiae deletion strains, locus YLR330W, strain CHS5, stronger effect = lower value",0.898 (active)
same,normalized growth,"S. cerevisiae deletion strains, locus YLR342W, strain FKS1 (second series), stronger effect = lower value",0.449 (active)
same,normalized growth,"S. cerevisiae deletion strains, locus YLR342W, strain FKS1, stronger effect = lower value",0.447 (active)
same,normalized growth,"S. cerevisiae deletion strains, locus YLR357W, strain rsc2, stronger effect = lower value",0.602 (active)
same,normalized growth,"S. cerevisiae deletion strains, locus YLR370C, strain arc18, stronger effect = lower value",0.499 (active)
same,normalized growth,"S. cerevisiae deletion strains, locus YLR371W, strain rom2, stronger effect = lower value",0.849 (active)
same,normalized growth,"S. cerevisiae deletion strains, locus YLR384C, strain iki3, stronger effect = lower value",0.713 (active)
same,normalized growth,"S. cerevisiae deletion strains, locus YLR418C, strain cdc73, stronger effect = lower value",0.583 (active)
same,normalized growth,"S. cerevisiae deletion strains, locus YML016C, strain PPZ1, stronger effect = lower value",0.482 (active)
same,normalized growth,"S. cerevisiae deletion strains, locus YML032C, strain rad52, stronger effect = lower value",1.05
same,normalized growth,"S. cerevisiae deletion strains, locus YML120C, strain ndi1, stronger effect = lower value",0.634 (active)
same,normalized growth,"S. cerevisiae deletion strains, locus YML124C, strain tub3, stronger effect = lower value",1.02
same,normalized growth,"S. cerevisiae deletion strains, locus YMR058W, strain fet3, stronger effect = lower value",0.101 (active)
same,normalized growth,"S. cerevisiae deletion strains, locus YMR078C, strain ctf18, stronger effect = lower value",1.02
same,normalized growth,"S. cerevisiae deletion strains, locus YMR125W, strain sto1, stronger effect = lower value",1.04
same,normalized growth,"S. cerevisiae deletion strains, locus YMR129W, stronger effect = lower value",0.604 (active)
same,normalized growth,"S. cerevisiae deletion strains, locus YMR205C, strain PFK2, stronger effect = lower value",0.353 (active)
same,normalized growth,"S. cerevisiae deletion strains, locus YMR223W, strain ubp8, stronger effect = lower value",0.979
same,normalized growth,"S. cerevisiae deletion strains, locus YMR231W, strain pep5, stronger effect = lower value",0.158 (active)
same,normalized growth,"S. cerevisiae deletion strains, locus YMR263W, strain SAP30, stronger effect = lower value",0.723 (active)
same,normalized growth,"S. cerevisiae deletion strains, locus YMR307W, strain GAS1, stronger effect = lower value",0.481 (active)
same,normalized growth,"S. cerevisiae deletion strains, locus YNL067W, strain RPL9B, stronger effect = lower value",0.699 (active)
same,normalized growth,"S. cerevisiae deletion strains, locus YNL071W, strain lat1, stronger effect = lower value",0.607 (active)
same,normalized growth,"S. cerevisiae deletion strains, locus YNL128W, strain TEP1, stronger effect = lower value",0.351 (active)
same,normalized growth,"S. cerevisiae deletion strains, locus YNL153C, strain GIM3, stronger effect = lower value",0.741 (active)
same,normalized growth,"S. cerevisiae deletion strains, locus YNL183C, strain NPR1, stronger effect = lower value",0.983
same,normalized growth,"S. cerevisiae deletion strains, locus YNL209W, strain ssb2, stronger effect = lower value",0.149 (active)
same,normalized growth,"S. cerevisiae deletion strains, locus YNL233W, strain BNI4, stronger effect = lower value",0.768 (active)
same,normalized growth,"S. cerevisiae deletion strains, locus YNL248C, strain rpa49, stronger effect = lower value",0.863 (active)
same,normalized growth,"S. cerevisiae deletion strains, locus YNL250W, strain rad50, stronger effect = lower value",1.02
same,normalized growth,"S. cerevisiae deletion strains, locus YNL271C, strain bni1, stronger effect = lower value",1.03
same,normalized growth,"S. cerevisiae deletion strains, locus YNL298W, strain CLA4, stronger effect = lower value",1.03
same,normalized growth,"S. cerevisiae deletion strains, locus YNL307C, strain MCK1, stronger effect = lower value",1.04
same,normalized growth,"S. cerevisiae deletion strains, locus YNL322C, strain KRE1 (second series), stronger effect = lower value",0.857 (active)
same,normalized growth,"S. cerevisiae deletion strains, locus YNL322C, strain KRE1, stronger effect = lower value",0.569 (active)
same,normalized growth,"S. cerevisiae deletion strains, locus YNR049C, strain mso1, stronger effect = lower value",0.913 (active)
same,normalized growth,"S. cerevisiae deletion strains, locus YNR052C, strain pop2, stronger effect = lower value",0.975
same,normalized growth,"S. cerevisiae deletion strains, locus YOL006C, strain TOP1, stronger effect = lower value",0.216 (active)
same,normalized growth,"S. cerevisiae deletion strains, locus YOL012C, strain htz1",0.378
same,normalized growth,"S. cerevisiae deletion strains, locus YOL147C, strain pex11, stronger effect = lower value",1.01
same,normalized growth,"S. cerevisiae deletion strains, locus YOR001W, strain rrp6, stronger effect = lower value",0.57 (active)
same,normalized growth,"S. cerevisiae deletion strains, locus YOR061W, strain CKA2, stronger effect = lower value",0.848 (active)
same,normalized growth,"S. cerevisiae deletion strains, locus YOR069W, strain VPS5, stronger effect = lower value",0.891 (active)
same,normalized growth,"S. cerevisiae deletion strains, locus YOR070C, strain gyp1, stronger effect = lower value",0.495 (active)
same,normalized growth,"S. cerevisiae deletion strains, locus YOR080W, strain dia2, stronger effect = lower value",0.286 (active)
same,normalized growth,"S. cerevisiae deletion strains, locus YOR083W, strain WHI5, stronger effect = lower value",0.543 (active)
same,normalized growth,"S. cerevisiae deletion strains, locus YOR106W, strain vam3, stronger effect = lower value",0.119 (active)
same,normalized growth,"S. cerevisiae deletion strains, locus YOR136W, strain idh2, stronger effect = lower value",0.99
same,normalized growth,"S. cerevisiae deletion strains, locus YOR144C, strain elg1, stronger effect = lower value",1.01
same,normalized growth,"S. cerevisiae deletion strains, locus YOR184W, strain ser1, stronger effect = lower value",0.857 (active)
same,normalized growth,"S. cerevisiae deletion strains, locus YOR231W, strain MKK1, stronger effect = lower value",1.04
same,normalized growth,"S. cerevisiae deletion strains, locus YOR265W, strain rbl2, stronger effect = lower value",0.658 (active)
same,normalized growth,"S. cerevisiae deletion strains, locus YOR270C, strain vph1, stronger effect = lower value",0.223 (active)
same,normalized growth,"S. cerevisiae deletion strains, locus YOR290C, strain snf2, stronger effect = lower value",0.496 (active)
same,normalized growth,"S. cerevisiae deletion strains, locus YOR316C, strain cot1, stronger effect = lower value",1.04
same,normalized growth,"S. cerevisiae deletion strains, locus YPL051W, strain arl3, stronger effect = lower value",0.263 (active)
same,normalized growth,"S. cerevisiae deletion strains, locus YPL055C, strain LGE1, stronger effect = lower value",0.473 (active)
same,normalized growth,"S. cerevisiae deletion strains, locus YPL078C, strain atp4, stronger effect = lower value",0.705 (active)
same,normalized growth,"S. cerevisiae deletion strains, locus YPL106C, strain sse1, stronger effect = lower value",0.593 (active)
same,normalized growth,"S. cerevisiae deletion strains, locus YPL240C, strain hsp82, stronger effect = lower value",0.679 (active)
same,normalized growth,"S. cerevisiae deletion strains, locus YPL241C, strain CIN2, stronger effect = lower value",0.922 (active)
same,normalized growth,"S. cerevisiae deletion strains, locus YPL256C, strain CLN2, stronger effect = lower value",1.15
same,normalized growth,"S. cerevisiae deletion strains, locus YPR119W, strain clb2, stronger effect = lower value",1.03
same,normalized growth,"S. cerevisiae deletion strains, locus YPR141C, strain kar3, stronger effect = lower value",1.03
same,normalized growth,"S. cerevisiae deletion strains, locus YPR163C, strain tif3, stronger effect = lower value",1.02
same,normalized growth,"S. cerevisiae deletion strains, locus YPR167C, strain met16, stronger effect = lower value",1.02
same,normalized growth,"S. cerevisiae deletion strains, strain wtn01, stronger effect = lower value",0.808 (active)
same,normalized growth,"S. cerevisiae strains, strain wild type, stronger effect = lower value",0.491 (active)
